The full list was thinned out, with hits kept by preference.
Tgondii IFNg: T. gondii growth inhibition with IFN-gamma, primary screen, cell-based | Toxoplasma gondii growth in IFN-gamma-treated host cells; stronger effect = lower value | activity change, negative = inhibition, % (no concentration beside the values) | hit rate 3.8% among 69,000 | AID 1259416, 2018; in the data active means activity change below about -70%, passing the limit was not always enough;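 further: host cells are HeLa cells infected with Toxoplasma gondii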
* = called active by the depositor; i = inactive; ! = repeats disagree.

SMILES | Tgondii IFNg
CCOc1ccc(-c2nc3c(s2)CN(S(=O)(=O)c2cccs2)CC3)cc1 | -69.1
COc1ccc(S(=O)(=O)N2CCc3nc(-c4ccc(OC)c(OC)c4)sc3C2)cc1 | -32.1
CCOc1ccccc1-c1nnc(NC(=O)c2nn(CC)c(=O)c3ccccc23)s1 | 3.1
O=C1CCC2(CCCO2)CCN1Cc1cncn1C1CC1 (stereo not given) | 41.8
O=C(NC1CCS(=O)(=O)C1)C1(Cc2ccccc2-c2ccc(F)c(F)c2)CCOCC1 (stereo not given) | 3.9
CN(C)C(=O)N1CCC(c2cc3c(ncn3C)c(NCc3ccccc3)n2)CC1 | 4.6
O=S(=O)(CC(O)COc1ccc(Br)cc1)c1ccc(Cl)cc1 (stereo not given) | -16.2
CN(C)c1ccc(NC(=O)c2cccs2)cc1 | 38.4
c1cnc(N2CC(c3[nH]nc4ncccc34)C2)nc1 | -6.4
COc1ccc(Nc2nc(NC(=O)Nc3ccc(Cl)cc3)n[nH]2)cc1 | -53.3
CC(C)(C)c1ccc2cc(C#N)c(C#N)cc2c1 | -80.0*
COc1ccccc1NC(=O)CCCCCN1C(=O)c2cccc3cccc(c23)C1=O | 20.0
N#Cc1ccc(N2CCC3(CC2)CC(Oc2cccnc2)CO3)cc1 (stereo not given) | -51.1
CN1CC2(CCN(Cc3nccn3C)CC2)OCC1=O | -5.8
O=c1ccc2cc(S(=O)(=O)NCC3CCN(CCc4cccs4)CC3)ccc2[nH]1 | -3.5
Cc1ccc(-c2nc(CCNC(=O)c3ccc(C)c(C)c3)cs2)cc1 | i
Clc1ccc(CNc2nc(SCc3ccc(Cl)cc3)nc3ccccc23)cc1 | -48.1
COc1ccc(S(=O)(=O)Nc2cncc(C(=O)NCCc3ccc(OC)c(OC)c3)c2)cc1 | 0.4
CC(C)n1ccnc1CN1CCC(c2[nH]ncc2Cc2ccccc2)CC1 | -11.6
CCN(CC)c1ncnc2c1cnn2CC(=O)NCc1ccc(F)c(Cl)c1 | -27.5
N#Cc1ccccc1-c1ccccc1C#N | 59.8
O=C(CC1SC(=Nc2ccccc2)NC1=O)Nc1ccccc1 (stereo not given) | -18.8
O=C(Nc1cccc(N2CCC(NCCc3ccccc3C(F)(F)F)CC2)c1)c1ccncc1 | 5.1
COc1ccc(C)cc1NC(=O)Nc1ccc(-c2nc(-c3cccc(Br)c3)co2)cc1 | -50.5
CCc1ccc(NC(=O)CN2C(=O)CCc3cc(S(=O)(=O)N4CCCCC4)ccc32)cc1 | -97.3*
SMILES | Tgondii IFNg
Cc1cc(C)n(C)c(=O)c1C(=O)N1CCC(Cc2cccc(C(=O)O)c2)C1 (stereo not given) | -1.2
CC(C)(CO)NC(=O)c1cc(-c2cn(-c3ccccn3)cn2)n2ccccc12 | 17.4
CCC(=O)O[C@]1(C(=O)CO)CC[C@H]2[C@@H]3CCC4=CC(=O)CC[C@]4(C)[C@H]3CC[C@@]21C | 0.5
COc1ccc2[nH]c(=O)c(CNc3ccc(-c4nc5ccc(C)cc5[nH]4)cc3)cc2c1 | 48.3
COc1ccccc1NC(=O)C1CN(C(=O)c2cnn(C)c2)Cc2cn(C)nc21 (stereo not given) | 11.3
CCOc1ccc(Nc2nc3ccccc3c(=O)s2)cc1 | -3.2
CCOc1ccc(CNCc2cccs2)cc1OCC | 2.8
CCn1c(CN2CCC(O)CC2)nc2ccccc2c1=O | 22.3
CNC(=O)c1nc(Nc2ccc(F)cc2)c2ccccc2n1 | -8.4
COCCCNC(=O)c1cc2c(c3ccccc3n2CC2CC2)n1-c1ncccn1 | -6.7
CCc1nnc(NC(=O)CSc2nc3cccnc3n2Cc2ccccc2)s1 | -83.3*
Cc1noc(C)c1CN1CCOc2c(O)cc(-c3cccc(Cl)c3)cc2C1 | -73.5*
COc1ccc(-c2cc3c(=O)n(Cc4nc(-c5ccccc5)oc4C)ccn3n2)cc1 | 46.2
Cc1ccc(C2(CN3CCN(S(=O)(=O)N(C)C)CC3)CCCC2)cc1 | -23.7
COc1ccc([C@H]2C/C=C\C[C@@H](c3ccc4c(c3)OCO4)NC(=O)CCC(=O)N2)c(OC)c1 | -51.6
O=C(c1cncc(NS(=O)(=O)c2ccc(Cl)cc2)c1)N1CCN(Cc2ccc3c(c2)OCO3)CC1 | -13.0
Cc1cccc(-c2ncc(CN3CCCC(Cn4ccnc4C)C3)cn2)c1 (stereo not given) | -6.3
COc1ccc2c(c1)O[C@H]1c3ccc(OC)cc3OC[C@@H]21 | -20.5
CCC(NCC#N)c1ccc(Cl)c(Cl)c1 (stereo not given) | 27.0
N#Cc1c(=N)nc2oc3ccc(Cl)cc3c3c(C#N)c(N)[nH]c1c23 | -75.1*
Cc1ccc(NC(=O)Cn2ncc3c(N4CCN(c5ccccc5)CC4)ncnc32)c(Cl)c1 | 197.0
O=C1c2cccc3cccc(c23)C(=O)N1c1ccc2ncccc2c1 | -35.5
CCN(CC)C(=O)c1sc(NC(=O)c2c(OC)cccc2OC)c(C#N)c1C | -82.9*
CCCCCCCCCCOC1CCS(=O)(=O)C1 (stereo not given) | -84.3*
O=C(Nc1cccc(OCCN2CCOCC2)c1)c1csc2c1CCCC2 | 13.6
SMILES | Tgondii IFNg
COC[C@]12COC[C@H]1CN(C(=O)COc1cccc(Cl)c1)C2 | 5.1
COc1ccc(-c2cc(C(=O)NCCc3nc4cc(C)c(C)cc4[nH]3)nn2C)cc1 | -1.5
C[C@@H](Cn1nnc2ccccc21)NC(=O)c1ccc2c(c1)OCO2 | 64.6
Cc1ccc(S(=O)(=O)Nc2ccc3c(c2)C(=O)N([C@@H](C)CO)C[C@H](C)[C@H](CN(C)S(=O)(=O)c2cccs2)OCCCC[C@@H](C)O3)cc1 | -99.4*
COc1ccc(NC(=O)c2ccc3nc(-c4ccoc4)c(-c4ccoc4)nc3c2)cc1OC | 57.4
CCN(CC)c1ncnc2c1cnn2CC(=O)NCc1ccc(C(F)(F)F)cc1 | 56.0
C[C@]12CCC(=O)C=C1CC[C@@H]1[C@@H]2CC[C@@]2(C)[C@H]1CC[C@]2(O)C(=O)CO | 2.6
Cc1nc(CC(=O)N2CC(C(=O)N3CCN(c4ccccc4)CC3)C2)cs1 | -7.4
COc1ccc(C(=O)N2C[C@H]3[C@@H](c4ccccc42)[C@@H](CO)N3Cc2ccccc2Cl)cc1 | 0.7
O=C(c1cc2cccnc2n(Cc2ccc(F)cc2)c1=O)N(Cc1ccccc1)c1ccccc1 | -28.7
Cn1nc(C(F)(F)F)cc1-c1ccc(NC(=O)Nc2cccc(C(F)(F)F)c2)s1 | -90.2*
O=C(c1cscn1)N1CC[C@@H]2[C@H]1CCN2Cc1ccoc1 | -29.0
COc1cncc(C(=O)Nc2ccc(C)c(F)c2)c1 | -15.2
CCN1c2cc(C)ccc2-n2cccc2C12CCN(S(=O)(=O)c1ccccc1Cl)CC2 | -78.0*
COc1ccc(S(=O)(=O)N2CCc3nc(-c4ccc(C)cc4)sc3C2)cc1 | -44.5
Cc1ccccc1N1CCN(C2CCCN(c3ncnc4[nH]ccc34)C2)CC1 (stereo not given) | 0.6
O=C(NCc1ccc2c(c1)OCO2)c1ccccc1C1CCNC1 (stereo not given) | -2.1
COc1ccc(CN2C(=O)N(C)C3(CCN(Cc4cccc(Oc5ccccc5)c4)CC3)C2=O)cc1 | -81.1*
CCOC(=O)c1cccnc1-c1cccc(NC(C)=O)c1 | 13.5
Cc1ccccc1CNc1nc(-c2nnc(-c3ccccc3)o2)nc2ccccc12 | -89.8*
CN1CCC2(CCN(C(=O)c3cc(C(F)(F)F)[nH]n3)CC2)C1 | -1.8
CC(C)(C)NCC(O)COc1ccc(-c2csnn2)cc1 (stereo not given) | -50.2
Cn1nccc1CN1CCCC2(CCNC2=O)CC1 (stereo not given) | 2.7
COc1ccc(C2N(c3ccc(C)cc3)CCN2c2ccc(C)cc2)cc1OC | 54.1
Cc1cc2ncc(-c3ccccc3)nc2cc1C | 400.9

Compound activity from PubChem.
